Rows were chosen to be rich in hits. Some 7.4% of all compounds tested hit in one or more screens of this group.
HEK293 viab = GF-AFC viability counterscreen for inhibitors of alpha-synuclein gene (SNCA) expression; Potency, µM (doses to about 57.1 µM), usual class: cytotoxic; AID 1671193, 2021; HEK-293-SNCA-luc viability, GF-AFC fluorescence, 24 h; 0.12% of 150,000 active; further: nearly all actives have a fitted effect of over 30% in size
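Cytotoxicity counterscreen: after 24 h compound treatment of genome-edited SNCA-luciferase HEK-293 cells, live-cell protease substrate GF-AFC read by fluorescence after 30 min; activity scaled between DMSO (0%) and medium-only (-100%), curves Hill-fitted.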
NPR1 antag = Natriuretic polypeptide receptor (hNpr1) antagonism - Primary qHTS | Potency, µM (highest dose often 46.3 µM), usual class: inhibitors | HEK293 hNpr1 GloSensor cGMP, ANP-stimulated luminescence | Atrial natriuretic peptide receptor 1 (Homo sapiens), P16066 | 1.6% of 76,000 active; calls by dose curve; further: nearly all actives have a fitted effect of over 60% in size
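Compound pre-incubated 30 min at room temperature on GloSensor-loaded HEK293 cells stably carrying hNpr1 and the pGS-40F cGMP biosensor. Stimulation uses hNppA at 0.1 nM final; luminescence is taken at baseline and 20 min post-agonist.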
SNCA expr inh = Primary qHTS assay for inhibitors of alpha-synuclein gene (SNCA) expression | HEK-293 SNCA-luciferase knock-in, luminescence, 24 h | Potency, µM (top dose mostly 57.2 µM), most hits filed as inhibitors | 0.17% of 140,000 active | AID 1671194, 2021; further: nearly all actives have a fitted effect of over 45% in size
NIH3T3 tox = Cytotoxic Profiling in NIH 3T3 Cell Line of Diverse Libraries Using Quantitative High-Throughput Screening. Potency, µM (titrated, usually from 96.7 µM), most hits filed as inhibitors. 4.3% of 94,000 active. NIH 3T3 viability, CellTiter-Glo ATP luminescence, 48-72 h; further: nearly all actives have a fitted effect of over 55% in size
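NIH 3T3 cells at 400 cells/well received 23 nL of compound by pintool and were incubated 48 or 72 h at 37 °C. Viability was read as ATP-coupled CellTiter-Glo luminescence.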
HEK cytotox = Cytotoxic Profiling in HEK 293 Cell Line of Diverse Libraries Using Quantitative High-Throughput Screening; 6.6% of 94,000 active; Potency, µM (series often up to 115 µM), usual class: inhibitors; HEK 293 viability, ATP luminescence (CellTiter-Glo), 48-72 h; further: nearly all actives have a fitted effect of over 60% in size
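qHTS cytotoxicity; HEK 293, 250 cells/well; compound pinned; 48 or 72 hr, 37 degree Celsius, 5% CO2, 95% humidity; CellTiter-Glo, 10 min RT; luminescence (ATP).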
FLuc inh-1 = Firefly luciferase inhibition profiling of diverse chemical library using quantitative high-throughput screening. Luciferin 4-monooxygenase (Photinus pyralis), P08659. purified P. pyralis luciferase, luminescence, biochemical. Potency, µM (series often up to 115 µM), actives largely listed as inhibitors. 2.5% of 76,000 active. AID 1347043, 2019; further: nearly all actives have a fitted effect of over 65% in size
Target sequence (P08659 whole entry, looked up): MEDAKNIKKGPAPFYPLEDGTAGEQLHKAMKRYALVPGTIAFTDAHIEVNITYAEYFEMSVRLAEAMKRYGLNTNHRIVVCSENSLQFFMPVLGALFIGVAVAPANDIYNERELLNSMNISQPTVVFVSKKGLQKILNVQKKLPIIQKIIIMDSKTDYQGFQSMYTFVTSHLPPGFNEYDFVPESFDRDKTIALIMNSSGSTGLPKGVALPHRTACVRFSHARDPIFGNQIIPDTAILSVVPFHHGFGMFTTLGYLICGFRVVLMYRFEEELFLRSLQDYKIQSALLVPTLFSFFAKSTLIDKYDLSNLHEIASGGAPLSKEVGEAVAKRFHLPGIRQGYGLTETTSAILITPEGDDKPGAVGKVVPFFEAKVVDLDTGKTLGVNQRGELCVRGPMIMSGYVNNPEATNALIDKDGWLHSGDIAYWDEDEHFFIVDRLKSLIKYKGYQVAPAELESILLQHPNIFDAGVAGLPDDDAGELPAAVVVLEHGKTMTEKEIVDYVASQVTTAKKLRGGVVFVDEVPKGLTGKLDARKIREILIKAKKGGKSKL
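Luminescence read by CCD imager after adding enzyme (10nM final) to wells holding compound, titrated in qHTS. Substrates 10uM each D-luciferin and ATP; buffer 50mM Tris acetate pH 7.5, 10mM Mg acetate, Tween-20, BSA.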
FLuc SDR no ATP = Firefly luciferase (FLuc-C-HiBiT) SDR gain of signal screen - without ATP. shares compounds with FLuc inh-1. Purified FLuc-C-HiBiT, Nano-Glo HiBiT luminescence, no ATP. Potency, µM (top dose mostly 32.7 µM), hits mostly activators. 7.8% of 1,300 active. AID 1963318, 2024; further: nearly all actives have a fitted effect of over 55% in size
FLuc SDR ATP = Firefly luciferase (FLuc-C-HiBiT) SDR gain of signal screen - plus ATP. shares compounds with FLuc inh-1. purified FLuc-C-HiBiT + ATP, HiBiT complementation luminescence. Potency, µM (highest dose often 32.7 µM), most hits filed as activators. 8.7% of 1,300 active. AID 1963319, 2024;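 further: signal reports ligand binding via conformational change of the enzyme rather than luciferase catalysis; nearly all actives have a fitted effect of over 55% in size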
FLuc inh-2 = Firefly luciferase (FLuc-C-HiBiT) enzymatic inhibition screen - Functional assay. shares compounds with FLuc inh-1. purified FLuc-C-HiBiT enzyme, luciferin luminescence. Potency, µM (doses to about 32.7 µM), most hits filed as inhibitors. 42% of 1,300 active. AID 1963320, 2024; further: nearly all actives have a fitted effect of over 70% in size
Large screens that a line does not name were inactive (follow-up assays come after a bar, where shown). Unless noted, the call rests on the fitted dose curve; in most records, active means well fitted curve in the direction sought with a large enough effect; inconclusive means small, poorly fitted or top-dose-only effect, or another doubt; inactive means no such curve, though single readings can be large; an effect the other way counts as inactive or inconclusive.

O=C(c1ccc2oc(-c3cccc(F)c3)nc2c1)N1CCCCC1CCO (stereo not given)	NIH3T3 tox inconclusive, HEK cytotox inconclusive, FLuc inh-1 14µM | FLuc SDR no ATP inactive | FLuc SDR ATP inactive | FLuc inh-2 inconclusive
O=C(COc1ccccc1Cl)Nc1ccc(-c2nc3ccccc3s2)cc1	none (no result: NPR1 antag, NIH3T3 tox, HEK cytotox, FLuc inh-1) | FLuc SDR no ATP inactive | FLuc SDR ATP inactive | FLuc inh-2 inactive
O=C(O)c1ccc(-c2noc(-c3ccccc3Cl)n2)cc1	none (no result: HEK293 viab, NPR1 antag, SNCA expr inh, NIH3T3 tox, HEK cytotox, FLuc inh-1) | FLuc SDR no ATP inactive | FLuc SDR ATP 1.6µM | FLuc inh-2 1.1µM
CCN(C1CCOCC1)C1CN(C(=O)c2ccnn2C)C1	none
O=C(C1CCOCC1)N1CCC(Oc2nccnc2N2CCOCC2)C1 (stereo not given)	none
CSCC(=O)N[C@H]1CCN2C(=O)c3cc(-c4ccc(SC)cc4)ccc3NC(=O)[C@H]12	FLuc inh-1 13µM | FLuc SDR no ATP inactive | FLuc SDR ATP inactive | FLuc inh-2 inconclusive
c1ccc(-c2noc(-c3ccc4ccccc4c3)n2)cc1	none (no result: HEK293 viab, NPR1 antag, SNCA expr inh, NIH3T3 tox, HEK cytotox, FLuc inh-1) | FLuc SDR no ATP inactive | FLuc SDR ATP inconclusive | FLuc inh-2 0.7µM
Cc1cc(C(F)(F)F)nn1CC(=O)N1CCC2(CC1)CC(CC(=O)NCc1ccccc1)CCO2 (stereo not given)	SNCA expr inh inconclusive, HEK cytotox inconclusive (no result: NPR1 antag, FLuc inh-1)
O=C(Nc1ccc([C@H]2OCC(=O)N(C3CCOCC3)[C@@H]2CO)cc1)c1ccc(C(F)(F)F)cc1	FLuc inh-1 10µM | FLuc SDR no ATP inconclusive | FLuc SDR ATP inactive | FLuc inh-2 inconclusive
CC1=C[C@@H](CNC(=O)c2cnccn2)[C@H](C(C)C)C[C@H]1Cc1nc2ccccc2n1C	HEK293 viab inconclusive, NPR1 antag inconclusive, NIH3T3 tox inconclusive, HEK cytotox inconclusive
CCCCC(=O)Nc1cc(-c2nc3ccccc3s2)ccc1C	none (no result: HEK293 viab, NPR1 antag, SNCA expr inh, NIH3T3 tox, HEK cytotox, FLuc inh-1) | FLuc SDR no ATP inactive | FLuc SDR ATP inactive | FLuc inh-2 inactive
COc1cccc(CN2C(=O)OC3(CCN(C(=O)C4CCOCC4)CC3)C2(C)c2cccnc2)c1 (stereo not given)	NIH3T3 tox inconclusive
Cc1cnc(-c2ccncc2)n1CCC1CCN(C(=O)CCc2ccccc2)CC1	SNCA expr inh inconclusive, HEK cytotox inconclusive (no result: NPR1 antag, FLuc inh-1)
O=C(c1cncc(Br)c1)N1CCCN(c2ccnc3ccnn23)CC1	SNCA expr inh inconclusive, NIH3T3 tox inconclusive, HEK cytotox inconclusive (no result: NPR1 antag, FLuc inh-1)
O=C(C1CC(=O)N(c2n[nH]c3cccc(F)c23)C1)N1CCCC1 (stereo not given)	none
O=C1N(c2ccccc2)C[C@H]2CN(Cc3ccccc3)CCN12	FLuc inh-1 14µM | FLuc SDR no ATP inactive | FLuc SDR ATP inactive | FLuc inh-2 inconclusive
COc1ccc(C(=O)N2CCN(C(=O)c3nnn4c3COC(c3ccc(F)cc3)C4)CC2)cc1 (stereo not given)	SNCA expr inh inconclusive, NIH3T3 tox inconclusive, HEK cytotox inconclusive
CCc1ccc(-n2nc(CO)c(C(=O)NC)n2)cc1	none (no result: NPR1 antag, NIH3T3 tox, HEK cytotox, FLuc inh-1) | FLuc SDR no ATP inconclusive | FLuc SDR ATP inactive | FLuc inh-2 inconclusive
O=C1NCc2ccccc2CC12CCN(Cc1cccc(F)c1)C2 (stereo not given)	HEK cytotox inconclusive (no result: NPR1 antag, FLuc inh-1)
CNC(=O)[C@H]1CN(C(=O)COc2ccccc2)[C@]2(C)C(=O)N(CC3CC3)c3ccccc3[C@H]12	HEK cytotox inconclusive (no result: NPR1 antag, FLuc inh-1)
Cc1ccc(NC(=O)CN2C(=O)NC3(CCC(C)CC3)C2=O)cc1C (stereo not given)	NIH3T3 tox inconclusive, HEK cytotox inconclusive
CCOC(=O)c1ccc(NC2SC(=O)N(Cc3cccc(C(=O)O)c3)C2=O)cc1 (stereo not given)	none (no result: NPR1 antag, NIH3T3 tox, HEK cytotox, FLuc inh-1) | FLuc SDR no ATP inactive | FLuc SDR ATP inconclusive | FLuc inh-2 inconclusive
O=C(O)c1ccc(-c2noc(-c3cccc(Cl)c3)n2)cc1	none (no result: HEK293 viab, NPR1 antag, SNCA expr inh, NIH3T3 tox, HEK cytotox, FLuc inh-1) | FLuc SDR no ATP inconclusive | FLuc SDR ATP inconclusive | FLuc inh-2 7µM
COc1ccc(-c2cc3c(cn2)CN(Cc2cccnc2)CCN3)cc1OC	HEK cytotox inconclusive, FLuc inh-1 5.6µM | FLuc SDR no ATP inconclusive | FLuc SDR ATP inactive | FLuc inh-2 14µM
O=C(COc1ccccc1[N+](=O)[O-])Nc1cccc(-c2nc3ccccc3s2)c1	none (no result: NPR1 antag, NIH3T3 tox, HEK cytotox, FLuc inh-1) | FLuc SDR no ATP inactive | FLuc SDR ATP inactive | FLuc inh-2 inactive
CC1(C)CNC(=O)c2nc(-c3ccccc3-n3cncn3)[nH]c2C1	none
Cc1cccc(C(=O)Nc2ccccc2-c2nc(-c3ccccc3)no2)c1	none (no result: NPR1 antag, NIH3T3 tox, HEK cytotox, FLuc inh-1)
Nc1nc2c(ncn2COCCO)c(=O)[nH]1	none (no result: NPR1 antag, NIH3T3 tox, HEK cytotox, FLuc inh-1) | FLuc SDR no ATP inactive | FLuc SDR ATP inactive | FLuc inh-2 inactive

Screening results from PubChem.
